Among the data in PubChem BioAssay (Tox21) are Potency and outcome values, retold here.

SMILES strings stand for the structures. Unmarked numbers belong to inactive results. Results filed as inconclusive are left out. Activity calls are given as the source filed them. Unless noted, calls come from the whole dose curve.

Assay [1] in a line: Nuclear factor erythroid 2-related factor 2/antioxidant responsive element (Nrf2/ARE) small molecule agonists: qHTS cell viability counter screen in human keratinocytes (AID 1919968; active = well fitted curve in the direction sought with a large enough effect in the repeat runs; an effect the other way counts as inactive or inconclusive; note: nearly all actives have a fitted effect of over 55% in size; note: potency is the fitted concentration of half-maximal effect). In outline: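 Measured as CellTiter-Fluor fluorescence, this readout tracks cytotoxicity in the same wells as the ARE-luciferase screen. HaCaT reporter cells (1,500/well) received compounds after a 5 h pre-incubation and were exposed for 23 h.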

Assay [2] in a line: Nuclear factor erythroid 2-related factor 2/antioxidant responsive element (Nrf2/ARE) small molecule agonists: luciferase reporter gene qHTS assay in human keratinocytes (AID 1919969). Note: nearly all actives have a fitted effect of over 35% in size. Note: potency is the fitted concentration of half-maximal effect. A general note: In a reporter assay the amount or activity of a reporter protein is the signal.
For assay [3], the target named is Gonadotropin-releasing hormone receptor (Homo sapiens) (UniProt P30968). The assay is described as follows: Human gonadotropin-releasing hormone receptor (GnRHR) small molecule agonists, calcium flux assay in GnRHR-HEK293 cells (AID 1920063). Note: nearly all actives have a fitted effect of over 35% in size. Summed up: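 Fluorescence kinetics (480 nm excitation, 540 nm emission; 3 min, 1 s steps) report calcium mobilisation in human GnRHR-HEK293 cells in agonist mode. Dye incubation: 1 h, 37 C.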
Gonadotropin-releasing hormone receptor (Homo sapiens), sequence (P30968 whole entry, looked up): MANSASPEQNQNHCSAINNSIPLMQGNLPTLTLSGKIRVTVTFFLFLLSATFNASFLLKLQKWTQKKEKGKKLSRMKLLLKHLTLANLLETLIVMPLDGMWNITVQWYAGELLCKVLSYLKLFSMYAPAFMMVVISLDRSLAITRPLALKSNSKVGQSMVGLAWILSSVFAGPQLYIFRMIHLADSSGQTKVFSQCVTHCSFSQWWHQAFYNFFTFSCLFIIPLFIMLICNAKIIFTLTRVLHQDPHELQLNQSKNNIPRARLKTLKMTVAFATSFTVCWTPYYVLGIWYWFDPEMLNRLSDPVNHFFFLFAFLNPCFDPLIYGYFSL
In general terms: Calcium flux is commonly read through the fluorescence of an indicator in the cells.

The target in assay [4] is KiSS-1 receptor (Homo sapiens) (UniProt Q969F8). The assay is described as follows: Human kisspeptin (KISS1R) small molecule agonists, calcium flux assay in KISS1R-HEK293 cells (AID 1920064; active = well fitted curve in the direction sought with a large enough effect in the repeat runs; an effect the other way counts as inactive or inconclusive). In outline:
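Measures KISS1R agonism through calcium-sensitive dye fluorescence in stably transfected HEK293 cells, read for 3 min after pin-tool compound delivery; 15-point titrations in triplicate.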

The nature of assay [5]: G protein-coupled receptor (GPCR) small molecule agonists, calcium flux assay: HEK293 wild type cell line counter screen (AID 1920065). In outline:
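Readout: fluorescence at 480 nm excitation/540 nm emission, sampled at 1 s intervals for 3 min. Cells had been cultured 18 h, then dye-loaded 1 h at 37 C before compound or ATP addition.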

Assay [6] can be described thus: p53 small molecule agonists, cell-based qHTS assay with human liver microsomes (AID 1963577). Summed up:
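Fluorescence of the beta-lactamase reporter in p53RE-bla cells, detected with LiveBLAzer substrate (2 h, room temperature, dark), served as the read-out after 16 h compound exposure at 37 C with human liver microsomes and NADPH, each 0.5 mg/mL final.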
A general note: qHTS replaces the single test concentration by a dilution series.

The nature of assay [7]: p53 small molecule agonists, cell-based qHTS assay with rat liver microsomes (AID 1963578). In outline:
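Cells carrying a p53 response element–beta-lactamase reporter were plated and rested 5 h, then dosed with compound in DMSO plus rat liver microsomes and NADPH, each at 0.5 mg/mL final. After 16 h at 37 C, LiveBLAzer substrate was added for 2 h.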

Assay [8] is described as follows: p53 small molecule agonists, cell-based qHTS assay with human liver microsomes: qHTS cell viability counter screen (AID 1963579). Note: nearly all actives have a fitted effect of over 45% in size. Summed up:
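Cytotoxicity counter screen: p53RE-bla, 4,000 cells/well; 5 h settle, 37 C/5% CO2; cpd + HLM 0.5 mg/mL + NADPH 0.5 mg/mL (final); 16 h, 37 C; CellTiter-Glo, 30 min RT, luminescence.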

Assay [9] can be described thus: p53 small molecule agonists, cell-based qHTS assay with rat liver microsomes: qHTS cell viability counter screen (AID 1963580). Note: nearly all actives have a fitted effect of over 45% in size. In outline:
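HCT-116 p53RE-bla, 4,000 cells/well, 5 h pre-incubation; cpd + rat liver microsomes 0.5 mg/mL + NADPH 0.5 mg/mL (final); 16 h, 37 C; CellTiter-Glo, 30 min RT; luminescence.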

Assay [10] can be described thus: p53 small molecule agonists, cell-based qHTS assay: qHTS cell viability counter screen (AID 1963581). Note: nearly all actives have a fitted effect of over 45% in size. Summed up: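 In the same plates used for the p53 bla reporter, HCT-116 cells given compounds for 16 h at 37 C received CellTiter-Glo; luminescence was recorded 30 min later at room temperature.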
A short description of assay [11]: p53 small molecule agonists, cell-based qHTS assay (AID 1963582; active = well fitted activation curve with a large enough effect in the signal ratio in the repeat runs, not every such curve was filed as active; the % refers to the signal ratio). In outline: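 Compounds are pin-transferred in DMSO onto p53RE-bla cells and incubated 16 h at 37 C. The B/G FRET beta-lactamase substrate is then applied for 2 h at RT and fluorescence recorded.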
Assay [12] deals with 5-hydroxytryptamine receptor 2A (Homo sapiens) (UniProt P28223). As to the kind of experiment: 5-hydroxytryptamine receptor 2A (HTR2A) small molecule antagonists, cell-based qHTS assay (AID 1963586). Note: nearly all actives have a fitted effect of over 45% in size. Summed up:
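Antagonist-mode intracellular calcium assay: DOI (4 nM) added after 5 min compound pre-incubation at room temperature to dye-loaded HTR2A-CHO cells. Fluorescence followed for 3 min, sampled every second.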

The target is the same in assay [13]. As to the kind of experiment: 5-hydroxytryptamine receptor 2A (HTR2A) small molecule agonists, cell-based qHTS assay (AID 1963587). Note: nearly all actives have a fitted effect of over 30% in size. Note: potency is the fitted concentration of half-maximal effect. In outline: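 Kinetic calcium-flux fluorescence (2 min, 1 sec intervals) after compound addition in agonist mode. HTR2A-CHO cells were cultured 18 h, then dye-loaded 1 h at 37 C.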
The target in assay [14] is Muscarinic acetylcholine receptor M1 (Homo sapiens) (UniProt P11229). The assay is described as follows: Cholinergic receptor muscarinic 1 (CHRM1) small molecule antagonists, cell-based qHTS assay (AID 1963588). Note: nearly all actives have a fitted effect of over 40% in size. In outline: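 CHRM1-CHO calcium-flux assay, antagonist mode. Cells were seeded 18 h, dye-loaded 1 h at 37 C and given compound for 5 min at RT, then acetylcholine was added at 50nM. FDSS fluorescence was read 3 min; 15 concentrations, three runs.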
Muscarinic acetylcholine receptor M1 (Homo sapiens), sequence (P11229 whole entry, looked up): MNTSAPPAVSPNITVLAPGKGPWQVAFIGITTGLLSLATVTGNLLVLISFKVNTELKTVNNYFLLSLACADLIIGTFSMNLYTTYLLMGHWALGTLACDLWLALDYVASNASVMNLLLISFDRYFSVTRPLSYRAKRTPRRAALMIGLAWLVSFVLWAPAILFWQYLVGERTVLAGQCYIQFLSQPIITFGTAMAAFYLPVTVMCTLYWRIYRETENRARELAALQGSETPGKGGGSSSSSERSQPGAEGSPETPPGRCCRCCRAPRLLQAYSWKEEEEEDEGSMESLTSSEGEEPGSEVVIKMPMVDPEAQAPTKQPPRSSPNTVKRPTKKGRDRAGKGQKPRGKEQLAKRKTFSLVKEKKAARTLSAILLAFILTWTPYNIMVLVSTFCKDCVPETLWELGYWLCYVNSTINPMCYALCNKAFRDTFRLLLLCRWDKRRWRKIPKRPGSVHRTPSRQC

Assay [15] has the same target. The assay is described as follows: Cholinergic receptor muscarinic 1 (CHRM1) small molecule agonists, cell-based qHTS assay (AID 1963589). Note: nearly all actives have a fitted effect of over 35% in size. Note: potency is the fitted concentration of half-maximal effect. Summed up:
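Each compound was tested at 15 concentrations across three independent runs on dye-loaded CHO cells stably expressing human CHRM1, reading intracellular calcium fluorescence kinetically at 1 sec intervals.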

A short description of assay [16]: cAMP Responsive Elements (CRE) small molecule agonists, cell-based qHTS assay (AID 1963590). In outline:
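Cell line: CRE-bla HEK 293T; medium DMEM/10% dialyzed FBS/0.1 mM NEAA/1 mM pyruvate/25 mM HEPES; 3 h compound exposure; beta-lactamase FRET readout after 2 h substrate loading at RT.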

Assay [17] can be described thus: cAMP Responsive Elements (CRE) small molecule antagonists, cell-based qHTS assay (AID 1963591; active = well fitted inhibition curve with a large enough effect in the signal ratio in the repeat runs, not every such curve was filed as active; the % refers to the signal ratio). Summed up:
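Inhibition of NKH477-driven (0.25 uM final) CRE-beta-lactamase signal in HEK293T cells, 3 h compound exposure at 37 °C, detected by FRET substrate fluorescence.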

In assay [18] the target is Beta-2 adrenergic receptor (Homo sapiens) (UniProt P07550). As to the kind of experiment: Adrenergic beta2 receptor (ADRB2) small molecule antagonists, cell-based qHTS assay (AID 1963592). Note: series mostly up to about 92 µM; nearly all actives have a fitted effect of over 50% in size. In outline:
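Cells (CHO, stable ADRB2 overexpression) incubated 18-20hr at 37C; compounds added from DMSO; agonist mix (1nM isoproterenol, 100uM IBMX, 25uM Ro-20-1724) added; 0.5hr RT; d2-cAMP and anti-cAMP-cryptate added; 1hr RT; 665/615 nm read.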

Assay [19] has as its target D(2) dopamine receptor (Homo sapiens) (UniProt P14416). As to the kind of experiment: Dopamine D2 receptor (DRD2) small molecule antagonists, cell-based qHTS assay (AID 1963595; active = well fitted inhibition curve with a large enough effect in the signal ratio in the repeat runs, with a control signal flat; the % refers to the signal ratio). Summed up:
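Cells were plated and grown for 24 h at 37 °C. Ro20-1724 (0.1 mM final) went in first, then compound for 10 min. NKH477 (200 nM) with quinpirole (12 nM) followed for 30 min at RT, then HTRF detection reagents for 1 h.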

Assay [20] shares this target. As to the kind of experiment: Dopamine D2 receptor (DRD2) small molecule agonists, cell-based qHTS assay (AID 1963594). Note: nearly all actives have a fitted effect of over 35% in size. Summed up: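 cAMP accumulation in DRD2-HEK293 cells measured by HTRF after 1 h detection; compounds added 10 min before NKH477 (200nM […]) forskolin-analogue stimulation, 30 min at room temperature, with Ro20-1724 present at 0.1 mM final.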

D(2) dopamine receptor (Homo sapiens), sequence (P14416 whole entry, looked up): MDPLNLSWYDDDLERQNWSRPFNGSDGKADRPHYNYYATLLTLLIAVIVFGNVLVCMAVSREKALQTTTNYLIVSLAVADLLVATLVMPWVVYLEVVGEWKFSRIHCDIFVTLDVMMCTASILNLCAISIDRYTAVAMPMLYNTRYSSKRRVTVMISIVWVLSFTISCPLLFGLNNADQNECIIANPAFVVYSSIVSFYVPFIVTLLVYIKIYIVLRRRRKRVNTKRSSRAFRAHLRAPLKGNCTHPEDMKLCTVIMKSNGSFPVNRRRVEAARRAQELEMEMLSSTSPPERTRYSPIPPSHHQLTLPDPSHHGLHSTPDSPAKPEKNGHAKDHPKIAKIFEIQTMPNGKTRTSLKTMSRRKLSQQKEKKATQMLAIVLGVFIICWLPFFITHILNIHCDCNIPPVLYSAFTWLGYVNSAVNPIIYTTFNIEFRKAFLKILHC
KiSS-1 receptor (Homo sapiens), sequence (Q969F8 whole entry, looked up): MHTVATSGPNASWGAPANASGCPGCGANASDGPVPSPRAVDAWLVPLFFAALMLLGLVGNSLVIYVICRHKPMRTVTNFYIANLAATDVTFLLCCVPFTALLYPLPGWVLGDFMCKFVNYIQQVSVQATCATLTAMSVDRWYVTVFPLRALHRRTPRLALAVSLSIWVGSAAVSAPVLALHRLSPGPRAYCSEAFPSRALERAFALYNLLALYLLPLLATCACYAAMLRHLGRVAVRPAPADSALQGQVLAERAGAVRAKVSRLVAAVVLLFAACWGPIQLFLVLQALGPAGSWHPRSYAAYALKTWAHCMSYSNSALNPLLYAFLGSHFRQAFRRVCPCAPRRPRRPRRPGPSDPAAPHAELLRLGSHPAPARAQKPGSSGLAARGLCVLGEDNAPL
5-hydroxytryptamine receptor 2A (Homo sapiens), sequence (P28223 whole entry, looked up): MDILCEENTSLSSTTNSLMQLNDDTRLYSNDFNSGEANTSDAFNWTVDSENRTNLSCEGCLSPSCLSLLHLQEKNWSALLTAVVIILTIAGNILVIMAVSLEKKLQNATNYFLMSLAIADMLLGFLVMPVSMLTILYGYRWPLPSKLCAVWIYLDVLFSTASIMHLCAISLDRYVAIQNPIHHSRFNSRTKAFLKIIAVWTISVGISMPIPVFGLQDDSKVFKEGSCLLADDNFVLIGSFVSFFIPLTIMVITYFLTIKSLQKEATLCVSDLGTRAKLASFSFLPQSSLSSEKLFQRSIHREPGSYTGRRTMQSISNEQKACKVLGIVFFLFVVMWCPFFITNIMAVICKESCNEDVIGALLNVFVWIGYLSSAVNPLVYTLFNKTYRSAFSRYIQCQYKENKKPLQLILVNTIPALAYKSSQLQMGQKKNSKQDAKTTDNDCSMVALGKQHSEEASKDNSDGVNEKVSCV
Beta-2 adrenergic receptor (Homo sapiens), sequence (P07550 whole entry, looked up): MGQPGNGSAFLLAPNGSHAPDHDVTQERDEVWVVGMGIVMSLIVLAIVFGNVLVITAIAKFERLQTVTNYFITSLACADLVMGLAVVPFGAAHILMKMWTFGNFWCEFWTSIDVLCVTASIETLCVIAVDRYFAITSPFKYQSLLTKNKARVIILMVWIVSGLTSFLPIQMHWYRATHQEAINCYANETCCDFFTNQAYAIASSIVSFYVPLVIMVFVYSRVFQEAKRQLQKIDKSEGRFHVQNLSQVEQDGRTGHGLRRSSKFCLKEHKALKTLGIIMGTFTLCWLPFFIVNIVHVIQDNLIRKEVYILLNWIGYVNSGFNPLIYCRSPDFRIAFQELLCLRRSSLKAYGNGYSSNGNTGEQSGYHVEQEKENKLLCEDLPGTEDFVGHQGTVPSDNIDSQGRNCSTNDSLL

With `C#CC(C)(CC)OC(=O)c1ccccc1C(=O)O` (stereo not given), the Potency result in [1], in [2], in assay [3], in assay [6], in [7] and in [8] was “inactive” each time. Moreover, the Potency entry in assay [9], in [10], in assay [11], in [12], in assay [13] and in [14] was “inactive” each time. The Potency result in assay [15], in [16], in assay [17], in [18] and in assay [19] was “inactive” each time. Further, the result in assay [4] and in assay [5] was inactive.

As to `C=CCON/C(CCC)=C1\C(=O)CC(C)(C)C(C(=O)OC)=C1O`, the Potency result in assay [1], in [2], in assay [3], in [6], in assay [7] and in assay [8] was “inactive” each time. Further, the Potency entry in assay [9], in [10], in assay [11], in assay [12], in assay [13] and in [14] was “inactive” throughout. For the same compound, the Potency result in assay [16], in assay [17], in assay [18] and in assay [19] was “inactive” in each case. Further, the result in assay [4] and in [5] was inactive. For the same compound, the Potency in assay [15] is 4.84 µM (active).

As for `CCC(C)C(=O)OC` (stereo not given), the Potency result in assay [1], in assay [2], in [3], in assay [6], in assay [7] and in [8] was “inactive” throughout. For the same compound, the Potency result in [9], in assay [10], in assay [11], in [12], in assay [13] and in [14] was “inactive” each time. Besides, the Potency entry in assay [15], in assay [16], in assay [17], in assay [18] and in [19] was “inactive” throughout. Besides, the result in assay [4] and in [5] was inactive.

With `CCCCS(=O)(=O)N[C@@H](Cc1ccc(OCCCCC2CCNCC2)cc1)C(=O)O`, the Potency result in [1], in assay [2], in [3], in assay [6], in [7] and in assay [8] was “inactive” each time. Moreover, the Potency result in assay [9], in assay [10], in assay [11], in assay [12], in [13] and in assay [14] was “inactive” throughout. Further, the Potency result in assay [15], in assay [16], in [17], in assay [18] and in [19] was “inactive” in each case. Further, the result in [4] and in assay [5] was inactive.

`c1ccc(CCCc2ccccn2)cc1`: the Potency result in assay [1], in assay [2], in [3], in assay [6], in assay [7] and in assay [8] was “inactive” in each case. The Potency entry in assay [9], in assay [10], in assay [11], in assay [12], in assay [13] and in [14] was “inactive” throughout. The Potency result in assay [15], in assay [16], in assay [17], in [18], in assay [20] and in assay [19] was “inactive” throughout. Further, the result in [4] and in [5] was inactive.

Consider `C=C(C)c1ccccc1`, for which the Potency result in assay [1], in assay [2], in assay [3], in [6], in assay [7] and in assay [8] was “inactive” throughout. Also, the Potency entry in [9], in [10], in assay [11], in assay [12], in assay [13] and in assay [14] was “inactive” in each case. For the same compound, the Potency result in assay [15], in assay [16], in assay [17], in assay [18], in assay [20] and in assay [19] was “inactive” in each case. Further, the outcome in assay [4] and in [5] was inactive.

Turning to `COc1ccc(OC)c(N=Nc2c(O)ccc3ccccc23)c1`, the Potency in [1] is 27.3 µM (active); in assay [2] it was 27.3 µM (active); in assay [13], 4.36 µM (active). The Potency result in assay [3], in assay [6], in [7], in assay [8], in assay [9] and in assay [10] was “inactive” throughout. Further, the Potency entry in assay [11], in [12], in [14], in assay [15], in [16] and in assay [17] was “inactive” each time. Moreover, the Potency entry in assay [20] and in [19] was “inactive” throughout. In addition, the result in [4] and in [5] was inactive.

As to `Cc1c(NC(C)C)c(=O)n(-c2ccccc2)n1C`, the Potency entry in assay [1], in assay [2], in assay [3], in assay [6], in assay [7] and in assay [8] was “inactive” throughout. Moreover, the Potency entry in assay [9], in [10], in assay [11], in assay [12], in assay [13] and in assay [14] was “inactive” in each case. The Potency entry in [15], in [16], in assay [17], in assay [18], in [20] and in assay [19] was “inactive” each time. The outcome in assay [4] and in assay [5] was inactive.
